Results filed as inconclusive are left out. A number with no mark means an inactive call. The source made the active and inactive calls. Calls come from the whole dose curve; as a rule, active = well fitted activation curve with a large enough effect in the signal ratio in the repeat runs (not every such curve was filed as active); inconclusive = weak or mixed curves, or effect the other way; inactive = no such curve, though single readings can be large or run the other way; the % refers to the signal ratio.
% is set by controls: 0 for no effect and ±100 for the full control effect.

The target in this assay is Peroxisome proliferator-activated receptor gamma (Homo sapiens) (UniProt P37231). As to the kind of experiment: qHTS assay to identify small molecule agonists of the peroxisome proliferator-activated receptor gamma (PPARg) signaling pathway (AID 743094). As to conditions: HEK293H PPARg-UAS-bla, beta-lactamase FRET ratio, 17 h; series mostly up to 57 µM; activation: at the top concentration. An excerpt: U.S. Tox21 Program National Center for Advancing Translational Sciences [NCATS] NIH Chemical Genomics Center [NCGC] U.S. Environmental Protection Agency [EPA] National Institutes of Environmental Health Sciences [NIEHS] National Toxicology Program [NTP] U.S. Food and Drug Administration [FDA] Tox21 Assay Overview: The peroxisome proliferator-activated receptors (PPARs) are lipid-activated transcription factors of the nuclear receptor superfamily with three distinct subtypes namely PPAR alpha, PPAR delta (also called PPAR beta) and PPAR gamma (PPARg). All these subtypes heterodimerize with Retinoid X receptor (RXR) and these heterodimers regulate transcription of various genes. PPAR-gamma receptor (glitazone receptor) is involved in the regulation of glucose and lipid metabolism. To identify the compounds that activate PPAR-gamma signaling, GeneBLAzer PPAR gamma UAS-bla HEK293H cell line (Invitrogen, Carlsbad, CA, USA) containing a beta-lactamase reporter gene under control of the control of an upstream activator sequence (UAS) stably integrated into HEK293H cells was used to screen Tox21 compound library.
Peroxisome proliferator-activated receptor gamma (Homo sapiens), sequence (P37231 whole entry, looked up): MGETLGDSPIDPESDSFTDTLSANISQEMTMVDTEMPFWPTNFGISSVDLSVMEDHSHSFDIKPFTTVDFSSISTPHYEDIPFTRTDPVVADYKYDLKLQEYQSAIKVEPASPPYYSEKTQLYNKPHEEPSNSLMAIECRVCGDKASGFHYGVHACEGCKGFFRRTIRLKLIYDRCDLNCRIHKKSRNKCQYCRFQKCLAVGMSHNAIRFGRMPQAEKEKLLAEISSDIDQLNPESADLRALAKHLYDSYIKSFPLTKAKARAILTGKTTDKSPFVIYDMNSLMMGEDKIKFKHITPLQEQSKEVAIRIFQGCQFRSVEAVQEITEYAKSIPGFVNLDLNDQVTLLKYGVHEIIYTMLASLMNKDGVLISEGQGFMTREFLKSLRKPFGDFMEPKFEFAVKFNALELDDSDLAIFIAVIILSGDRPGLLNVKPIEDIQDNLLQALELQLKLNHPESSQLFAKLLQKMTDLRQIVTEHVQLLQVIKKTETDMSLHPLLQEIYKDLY
Tox21 Assay Protocol Summary: PPARg-bla cells were dispensed at 3000 cells/6uL/well in 1536-well black wall/clear bottom plates using a Multidrop Combi (Thermo Fisher Scientific, Waltham, MA) dispenser. After the assay plates were incubated at 37C and 5% CO2 for 5 h, 23 nL of compounds dissolved in DMSO, positive controls or DMSO only was transferred to the assay plate by a Pintool station (Kalypsys, San Diego, CA). The assay plates were incubated at 37C for 17 h. After 1 uL of LiveBLAzerTM B/G FRET substrate was added using a Bioraptr Flying Reagent Dispenser (FRD) workstation (Beckman Coulter, Indianapolis, IN, USA), the plates were incubated at room temperature for 1 h, and fluorescence intensity was measured by an Envision plate reader (PerkinElmer, Shelton, CT).
In the case of `CC(Oc1cccc(Cl)c1)C(=O)O` (stereo not given), the “activation” value was 5.97%. For `C=CCOC(=O)C(C)(C)OC(=O)c1cc(-n2c(=O)cc(C(F)(F)F)n(C)c2=O)ccc1Cl`, the “activation” value is -2.46%. In the case of `NNCCO`, the “activation” value is -3.28%. The same measure, in the same setting: in the case of `O=C(O)c1cc(Cl)ccc1Cl` it was -0.869%; in that of `O=C(O)C(Cl)(Cl)Br`, 4.33% [at 78.9 µM]; in that of `CCc1ccccc1N`, -2.48%. Still for that read-out and setting: then `OCCSSCCO`, with -1.01%; and `CCCN(CCOc1c(Cl)cc(Cl)cc1Cl)C(=O)n1ccnc1`, with -8.71%.

Turning to `C=C(Cl)Cl`, the “activation” value was -0.0255% [at 78.9 µM].

Regarding `CCCSP(=S)(OCC)Oc1ccc(SC)cc1` (stereo not given), the “activation” value was -0.674%. Still for that read-out and setting: in the case of `C=CCc1ccc(OC(=O)Cc2ccccc2)c(OC)c1` it was 5.23%. Same read-out and setting: in the case of `CC(Cl)C(=O)O` (stereo not given) it was 1.02% [at 78.9 µM]; in that of `CC(Cc1ccccc1)NCc1ccccc1Cl` (stereo not given), -0.492%; in that of `Nc1ccc2c(c1)Cc1ccccc1-2`, -7.96%.

For `CC[N+]1(C)CCCC(OC(=O)C(O)(c2ccccc2)c2ccccc2)C1` (stereo not given), the “activation” value is 1.12%. As for `CC(=O)OC(c1ccccc1)C(Cl)(Cl)Cl` (stereo not given), the “activation” value is -2.99%. With `C=CC(=O)NC(C)(C)CC(C)=O`, the “activation” value is -2.1%. Take `O=C(Cc1ccccc1)OCCc1ccccc1`: the “activation” value was 1.33%. The same measure, in the same setting: in the case of `COc1cc(CC(C)N)c(OC)cc1Br` (stereo not given) it was -1.71% [at 78.9 µM]; in that of `CCCCCCCCCCCCN(C)C`, 1.78%; in that of `Cc1cnc(C2=NC(C)(C(C)C)C(=O)N2)c(C(=O)O)c1` (stereo not given), 4.25%. Still for that read-out and setting: in the case of `Clc1ccc2ccccc2c1` it was -1.97% [at 78.9 µM]. Regarding `CCCC(C)(COC(N)=O)COC(=O)NC(C)C` (stereo not given), the Potency result is “inactive”. On to `CCCCC1C(=O)NC(=O)N(C2CCCCC2)C1=O` (stereo not given), for which the “activation” value was 0.0497%. Same read-out and setting: in the case of `CNC(=O)Oc1cccc(N=CN(C)C)c1` it was -0.168%.

Turning to `Nc1c(Br)cc(Br)c2c1C(=O)c1ccccc1C2=O`, the “activation” value was -0.852% [at 26.2 µM]. Take `COC(=O)Cc1ccccc1`: the “activation” value was -2.59%. The same measure, in the same setting: in the case of `CON(C)C(=O)Nc1ccc(Cl)cc1` it was 0.516%. In the case of `CCCCC(CC)COC(=O)c1c(Br)c(Br)c(Br)c(Br)c1C(=O)OCC(CC)CCCC` (stereo not given), the “activation” value was 0.732%. Take `CCc1cnc(C2=NC(C)(C(C)C)C(=O)N2)c(C(=O)O)c1` (stereo not given): the Potency entry was “inactive”. On to `CCCCCCCCCCCCN=C(N)N`, for which the activation was 0.522% [at 3.17 µM].

In the case of `CCSCc1ccccc1OC(=O)NC`, the “activation” value is 4.72%. Still for that read-out and setting: then `O=C1NC(=O)C(=O)C(=O)N1`, with 1.13% [at 78.9 µM]. Turning to `CCOP(=S)(S)OCC`, the “activation” value is 1.37% [at 78.9 µM]. Still for that read-out and setting: in the case of `O=C(N/N=C/c1ccc([N+](=O)[O-])o1)c1cc([N+](=O)[O-])cc([N+](=O)[O-])c1O` it was -1.56%. The same measure, in the same setting: then `CCC(C)Cl` (stereo not given), with 0.601%; and `C[N+](C)(C)CC1CO1` (stereo not given), with -0.915%.

For the compound `FC(F)OC(F)(F)C(F)Cl` (stereo not given), the Potency entry is “inactive”.

In the case of `C1CS1`, the “activation” value was 0.0032% [at 78.9 µM].

With `Cc1nc(N(C)C)nc(OC(=O)N(C)C)c1C`, the “activation” value is 0.882%.

The values are drawn from PubChem BioAssay (Tox21).
